From PubChem BioAssay (NCI)
Compounds without any hit were thinned out: in the full panel of roughly 79,000, 15% have a hit. No stated cut-off is given here; in the data, active means growth inhibition above about 70%; inactive means the rest.

Legend:
[1] = NCI Yeast Anticancer Drug Screen. Data for the rad50 strain (AID 155);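 further: 0% = growth of vehicle-only cultures of the same strain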; conditions: S. cerevisiae rad50 strain growth inhibition; at 50.0 µM; active compounds read high
How it was run: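 Relative growth inhibition (compound vs vehicle) was measured in yeast with a defined repair-gene alteration.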

[2] = NCI Yeast Anticancer Drug Screen. Data for the mec2-1 strain (AID 157); conditions: S. cerevisiae mec2-1 strain, at 50.0 µM, active compounds read high
How it was run: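 Using mec2-1 yeast: add compound, measure growth, express inhibition versus vehicle-treated cultures.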

[3] = NCI Yeast Anticancer Drug Screen. Data for the sgs1 mgt1 strain (AID 161);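 further: 0% = growth of cultures given vehicle only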; conditions: S. cerevisiae sgs1 mgt1 strain, at 50.0 µM, active compounds read high
How it was run: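 Compounds are added to genetically altered yeast, and growth is compared with cultures given vehicle alone to give percent inhibition.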

[4] = NCI Yeast Anticancer Drug Screen. Data for the cln2 rad14 strain (AID 165);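 further: 0% = growth equal to vehicle treated cultures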; conditions: S. cerevisiae cln2 rad14 strain, at 50.0 µM, active compounds read high
How it was run: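 Yeast strain cln2 rad14, bearing defects in cell cycle control and DNA repair, serves as the test system; values reflect growth inhibition compared with vehicle.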

[5] = NCI Yeast Anticancer Drug Screen. Data for the bub3 strain (AID 167); conditions: S. cerevisiae bub3 mutant strain, at 50.0 µM, active compounds read high
How it was run: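 Screening used yeast with an engineered genetic alteration affecting cell cycle control. Compound-exposed cultures were compared with vehicle cultures, and reduced growth was taken as inhibition.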

[6] = NCI Yeast Anticancer Drug Screen. Data for the mlh1 rad18 strain (AID 175); conditions: S. cerevisiae mlh1 rad18 strain growth inhibition; at 50.0 µM; active compounds read high
How it was run: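 Steps: expose repair-defective yeast to compound; measure growth; express inhibition against vehicle-treated controls.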

Measured: growth inhibition

CC(C)(C)c1cc2c(OP(c3ccccc3)c3ccccc3)c(c1)Cc1cc(C(C)(C)C)cc(c1OP(c1ccccc1)c1ccccc1)Cc1cc(C(C)(C)C)cc(c1OP(c1ccccc1)c1ccccc1)Cc1cc(C(C)(C)C)cc(c1OP(c1ccccc1)c1ccccc1)C2
inactive: [1] -11.8% | [2] -25.9% | [3] -38.5% | [4] -5.15% | [5] -18.7% | [6] -14.2%

COc1cc(OC)c(C2c3cc4c(cc3OC(C)(N3CCCC3)C2C)OCO4)c(OC)c1 (stereo not given)
inactive: [1] 4.5% | [2] 14.6% | [3] 5.25% | [4] -8.65% | [5] 9.45% | [6] 20.3%

BrCCCCOc1ccccc1
inactive: [1] 3.5% | [2] 2.65% | [3] -11.3% | [4] -4.25% | [5] -2.7% | [6] 2.7%

NCCCC(N)C(=O)O (stereo not given)
inactive: [1] -16.9% | [2] -17.4% | [3] -33.5% | [4] -12.7% | [5] -42.6% | [6] -19.7%

N#CNC1=C(C#N)C(c2ccccc2)CC(=O)N1 (stereo not given)
inactive: [1] 4.35% | [2] 25.5% | [3] 24.9% | [4] 0% | [5] -0.4% | [6] 10.2%

CCCC(C)OS(=O)(=O)c1ccc(C)cc1 (stereo not given)
inactive: [1] 13% | [2] -6.55% | [3] 0.75% | [4] -36.5% | [5] 8.85% | [6] 5.05%

COC(=O)c1cc2c(cc1CC(Cc1ccc3c(c1)CCCC3)C(=O)OC)CCCC2 (stereo not given)
inactive: [1] -2.1% | [2] 1.35% | [3] -15.2% | [4] 2.35% | [5] -2.25% | [6] -5.15%

CC=C(c1ccc(OC)cc1)c1ccc(OC)cc1
inactive: [1] 0.9% | [2] -9.95% | [3] 5% | [4] -46.9% | [5] 2.55% | [6] -4.5%

O=C1Cc2c([nH]c3c(Cl)cccc23)-c2ccccc2N1
inactive: [1] -4.65% | [2] 14.6% | [3] -19.2% | [4] 21.8% | [5] 4.5% | [6] -23.4%

Cc1nc(-c2ccccc2)cc2c1c(=O)oc1ccccc12
inactive: [1] -14.7% | [2] -30.6% | [3] 4% | [4] 6.3% | [5] -5.4% | [6] -8.55%

CN(C)c1ccc(/C=C/c2ccnc3ccc(Cl)cc23)cc1
inactive: [1] 23% | [2] 22.5% | [3] 32.1% | [4] 5.85% | [5] 21.6% | [6] 34%

Oc1cc(N2CCCC2)ccc1/C=N/N1C(=S)N(c2ccccc2)C(=Nc2ccccc2)C1=Nc1ccccc1
inactive: [1] -23.1% | [2] -31.8% | [3] -1.3% | [4] 6.7% | [5] -30.6% | [6] -39.9%

CCC(CC)C(=O)NC(O)C(Cl)(Cl)C(C)Cl (stereo not given)
inactive: [1] 3.8% | [2] 27.1% | [3] 0.55% | [4] 20.3% | [5] 6.65% | [6] 14.6%

CC(=O)Oc1ccccc1C1CCCCC1
inactive: [1] -1.7% | [2] -28.6% | [3] -2.5% | [4] 17.2% | [5] -11.9% | [6] 0.9%

Cc1ccc(S(=O)(=O)C23N=NC(C)(C)C2N=NC3(C)C)cc1 (stereo not given)
inactive: [1] -10.8% | [2] -19.8% | [3] -6.9% | [4] -58% | [5] -46.6% | [6] 5.4%

CCC(C(=O)c1ccccc1)[n+]1ccccc1 (stereo not given)
inactive: [1] -4.55% | [2] -16% | [3] -6.7% | [4] -15.6% | [5] 13.2% | [6] 3.05%

CC1(N)CC2CCC1C2 (stereo not given)
inactive: [1] -3.5% | [2] -1.25% | [3] 5% | [4] -14.2% | [5] -21.4% | [6] 2.75%

Cc1cccc(C)c1NC(=O)CNc1ncccn1
inactive: [1] -14.3% | [2] 1% | [3] 3.7% | [4] -4.7% | [5] 19.1% | [6] 4.65%

CCC1c2c(cc(=O)[nH]c2O)C(=O)N1Cc1ccccc1 (stereo not given)
inactive: [1] 12.3% | [2] 6.4% | [3] 7.75% | [4] 4.25% | [5] 1.15% | [6] -0.1%

CC(C)=C/C(C)=N/Nc1ccc([N+](=O)[O-])cc1[N+](=O)[O-]
inactive: [1] 5.9% | [2] 5.6% | [3] 13.5% | [4] 2.05% | [5] 12.8% | [6] -0.2%
